Source: PubChem BioAssay
Sampled rows, rich in hits. Any-hit rate of the full collection: about 2.8%.
PI5P4K alpha inh – blocks human PI5P4K alpha kinase activity. max response, %. AID 652105. P48426. hit rate 1.2% among 330,000. PI5P4Kalpha enzyme, ADP-Glo luminescence, 60 min; active compounds read low; active = max response of -50% or lower; inconclusive = between -30% and -50%; inactive = -30% or higher; note: value at the top dose of about 77 µM; % is set by controls: 0 for no effect and ±100 for the full control effect
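ADP-Glo luminescence end-point after a 60 min room-temperature kinase reaction. PI5P4Kalpha and substrate in HEPES pH 7.4 buffer with EGTA, 0.1% CHAPS and 5% DMSO; ATP at 5 microM final.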
POLB inh – inhibitors of human DNA polymerase beta | Pol beta primer extension/strand displacement, fluorescence kinetic | Potency, µM (highest dose often 114 µM), without a hit: at the highest dose activity change, negative = inhibition, hits mostly inhibitors | hit rate 1.3% among 340,000 | AID 485314; note: potency is the fitted concentration of half-maximal effect; % is set by controls: 0 for no effect and ±100 for the full control effect
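Preincubation: enzyme (10 nM) with compound, 15 min, RT. Reaction: substrate added to 50 nM final. Reads: 0 and 10 min. Analysis: normalized, Hill fit.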
POLI inh – inhibitors of human DNA polymerase iota | Q9UNA4 | Pol iota fluorescent replication assay, 10 min | Potency, µM (doses to about 115 µM), for inactives: at the top dose activity, negative = inhibition, actives largely listed as inhibitors | hit rate 1% among 390,000; note: potency is the fitted concentration of half-maximal effect
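Fluorescent replication assay read twice, at 0 min and 10 min after adding 50 nM (final) substrate. Enzyme (10 nM) and compounds were first incubated 15 min at room temperature; enzyme-free buffer wells were negative controls.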
Pol eta inh-1 – DNA polymerase eta (human) inhibition; recombinant Pol eta, fluorescent DNA replication assay; Potency, µM (top dose mostly 114 µM), without a hit: top-dose activity change, negative = inhibition, most hits filed as inhibitors; hit rate 1.2% among 390,000; AID 588591; note: potency is the fitted concentration of half-maximal effect; % is set by controls: 0 for no effect and ±100 for the full control effect
Target sequence (Q9Y253 whole entry, looked up): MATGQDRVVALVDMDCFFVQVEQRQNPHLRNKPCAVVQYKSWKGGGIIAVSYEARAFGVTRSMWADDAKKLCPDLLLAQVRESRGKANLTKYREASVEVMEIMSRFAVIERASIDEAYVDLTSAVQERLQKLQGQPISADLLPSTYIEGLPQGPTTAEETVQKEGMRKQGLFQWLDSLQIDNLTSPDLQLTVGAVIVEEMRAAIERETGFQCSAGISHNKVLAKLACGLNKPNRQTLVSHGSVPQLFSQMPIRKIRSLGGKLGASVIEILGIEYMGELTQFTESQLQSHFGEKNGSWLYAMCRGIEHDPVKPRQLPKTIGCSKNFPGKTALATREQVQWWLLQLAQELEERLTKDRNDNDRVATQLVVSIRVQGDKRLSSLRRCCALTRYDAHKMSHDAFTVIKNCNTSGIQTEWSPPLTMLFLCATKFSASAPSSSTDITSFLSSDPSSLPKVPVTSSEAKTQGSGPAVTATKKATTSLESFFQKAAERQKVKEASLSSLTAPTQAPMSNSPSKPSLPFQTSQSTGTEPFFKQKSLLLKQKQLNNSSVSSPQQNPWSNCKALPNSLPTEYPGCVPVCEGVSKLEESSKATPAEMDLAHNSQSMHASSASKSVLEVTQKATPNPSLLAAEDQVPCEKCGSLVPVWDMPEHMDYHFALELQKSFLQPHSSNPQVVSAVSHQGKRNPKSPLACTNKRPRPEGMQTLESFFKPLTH
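Pol eta (10 nM) was preincubated with compounds for 15 min at room temperature, after which fluorescent replication substrate (50 nM final) was added to start the reaction. Fluorescence was read kinetically at 0 and 10 min.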
Pol kappa inh-1 – blocks human DNA polymerase kappa activity | purified Pol kappa, fluorescent DNA synthesis assay, 10 min | Q9UBT6 | hit rate 0.53% among 400,000 | Potency, µM (top dose mostly 107 µM), without a hit: top-dose activity, negative = inhibition, actives largely listed as inhibitors; note: potency is the fitted concentration of half-maximal effect; % is set by controls: 0 for no effect and ±100 for the full control effect
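Enzyme at 10 nM met test compounds for 15 min at room temperature. Substrate addition (50 nM final) began the reaction, which was monitored by fluorescence at 0 and 10 min.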
WRN helicase inh – inhibitors of human WRN helicase. WRN helicase unwinding, fluorescent forked duplex, kinetic. AID 651768. Q14191. Potency, µM (highest dose often 114 µM), for the others: at the highest dose activity change, negative = inhibition, actives largely listed as inhibitors. hit rate 0.46% among 360,000; note: potency is the fitted concentration of half-maximal effect; % is set by controls: 0 for no effect and ±100 for the full control effect; nearly all actives have a fitted effect of over 55% in size
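Screening of the MLSMR collection measured strand separation of a quenched forked DNA duplex (100 nM) by 20 nM WRN with 2 mM ATP, all final. Compounds were preincubated with enzyme 15 min at room temperature.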
POLI cherry-pick – Human Pol iota inhibitor confirmatory assay; Potency, µM, hits mostly inhibitors; hit rate 77% among 1,500; AID 720496; Pol iota primer extension, TAMRA/BHQ fluorescence; shares compounds with Pol kappa inh-1; note: potency is the fitted concentration of half-maximal effect
GALK inh confirm – confirmation of human galactokinase (GALK) inhibitors; shares compounds with Pol eta inh-1; purified GALK, Kinase-Glo ATP depletion luminescence; Potency, µM (series often up to 115 µM), for inactives: at the top dose activity, negative = inhibition, hits mostly inhibitors; hit rate 70% among 150; AID 2015
Redox cycling – counter-screen for GALK inhibitors: redox cycling H2O2 generation; shares compounds with Pol eta inh-1; Phenol red-HRP H2O2 redox cycling, absorbance 600 nm; Potency, µM (titrated, usually from 115 µM), inactives show at the top dose activity change, negative = H2O2 signal, most hits filed as inhibitors; hit rate 40% among 150; AID 2035
HEK293 tox – counter-screen for GALK inhibitors: HEK293 cell cytotoxicity | shares compounds with Pol eta inh-1 | HEK-293 viability, ATP luminescence (CellTiter-Glo), 24/48 h | Potency, µM (top dose mostly 46.1 µM), for the others: at the top dose activity change, negative = cytotoxicity, hits mostly inhibitors | hit rate 10% among 170 | AID 2547; note: potency is the fitted concentration of half-maximal effect; % is set by controls: 0 for no effect and ±100 for the full control effect
Pol kappa inh-2 – confirmation of human DNA polymerase kappa inhibitors; shares compounds with Pol eta inh-1; purified Pol-kappa, fluorescent strand-displacement substrate; Potency, µM, most hits filed as inhibitors; hit rate 76% among 920; AID 720501; note: potency is the fitted concentration of half-maximal effect
Pol eta inh-2 – confirmation of human DNA polymerase eta inhibitors. shares compounds with Pol eta inh-1. Pol eta primer extension, TAMRA/BHQ fluorescence, 10 min. Potency, µM, usual class: inhibitors. hit rate 64% among 2,600. AID 720502; note: potency is the fitted concentration of half-maximal effect
* hit, by the source's call; u = inconclusive; x = no result shown; [ ] = remark or other dose. Unless noted, calls come from the whole dose curve; as a rule, active = well fitted curve in the direction sought with a large enough effect; inconclusive = small, poorly fitted or top-dose-only effect, or another doubt; inactive = no such curve, though single readings can be large; an effect the other way counts as inactive or inconclusive.

SMILES	PI5P4K alpha inh	POLB inh	POLI inh	Pol eta inh-1	Pol kappa inh-1	WRN helicase inh	POLI cherry-pick	Pol eta inh-2	others
Nc1c(C(=O)N/N=C/c2ccc(Cl)cc2)cnn1-c1ccccc1	-1	-8%	147%	-10%	-11%	-24%	x	x
CC1=C(C#N)c2nc(N)c(C#N)c(C)c2/C1=C\c1ccc(OCC(=O)O)c(Cl)c1	u	-17%	u	7.9µM*	79µM*	u	47*	19*	Pol kappa inh-2=19*
CCOC(=O)c1[nH]cnc1C(=O)N1CCN(C(=O)OC(C)(C)C)CC1	0	x	-7%	-10%	-25%	-2%	x	x
C/C(=N/NC(=O)c1cc(-c2cccc([N+](=O)[O-])c2)n[nH]1)c1cccc(O)c1	-1	21%	-25%	-6%	3%	-1%	x	x
C/C=C/c1cccc(-c2nc(C(=O)NC3CCC3)cc3c2[C@@H](CCO)N(S(=O)C(C)(C)C)C3)c1 (stereo partly specified)	-2	x	x	x	x	3%	x	x
Cc1onc(-c2c(F)cccc2Cl)c1C(=O)Nc1cc(S(=O)(=O)N2CCCCC2)ccc1O	0	x	-3%	-18%	-28%	-15%	x	x
Cc1nn(-c2ccccc2)c(Cl)c1/C=N/Nc1ccc(S(=O)(=O)Nc2ccccc2C(=O)O)cc1[N+](=O)[O-]	x	45µM*	40µM*	35µM*	u	u	u	43*	Pol kappa inh-2=24*
O=C(O)/C(=C\c1ccc(Cl)c([N+](=O)[O-])c1)c1ccc(S(=O)(=O)N2CCCC2)s1	-25	x	40µM*	22µM*	u	-4%[11.6 µM]	u	u	Pol kappa inh-2=u
COc1ccc(NC(=O)CN2C(=O)NC3(CCCC3)C2=O)cc1OC	-1	59%	u	-7%	-17%	2%[11.6 µM]	x	u
Cc1ccc(/C=C2/C(=O)c3ccc(C(=O)O)cc3C2=O)o1	-62*	25µM*	u	4µM*	5µM*	13µM*	24*	8.5*	Pol kappa inh-2=11*
O=c1[nH]c(=S)[nH]c2c1C(c1ccc(Br)cc1)c1c([nH]c(=S)[nH]c1=O)O2	-75*	13µM*	1µM*	2.2µM*	4µM*	14µM*	2.7*	1.7*
